# Compound activity from PubChem.
# Mdm2 MdmX PPI: inhibitors of human Mdm2-MdmX association, primary screen, cell-based, luminescence, split luciferase, SaOS-2, uHTS. Protein Mdm4 (Homo sapiens) + E3 ubiquitin-protein ligase Mdm2 (Homo sapiens), …. SaOS-2 split-luciferase Mdm2/MdmX complementation. inhibition, % at 8 µM. hit rate 3% among 330,000. AID 485346, 2010;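 active = inhibition of at least 50% at 8 µM in the primary screen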
# 697 NFkB inh: inhibitors of PMA/ionomycin-induced NF-kB reporter, 697 cells, primary screen, B-cell NF-kB inhibitor project, cell-based, luminescence, uHTS. 697 B-cell NF-kB luciferase reporter, 16 h. inhibition, % at 4 µM. hit rate 0.33% among 330,000. AID 435022, 2010; in the data active = inhibition above about 35%
# KLF5 inh: KLF5 expression inhibitors, primary screen, DLD-1 cells, luminescence. DLD-1 KLF5 promoter-luciferase reporter. hit rate 0.23% among 290,000. inhibition, % at 5 µM;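 active = inhibition above a per-plate limit of that plate's mean compound inhibition plus 3 SD, cut at about 60% in these data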;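 note: 0% = DMSO wells and 100% = LY294002 at 200 µM; higher means less KLF5 promoter-driven luciferase light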
# Jurkat NFkB inh: inhibitors of induced NF-kB luciferase reporter, primary screen, TCR NF-kB activation inhibitor project, cell-based, luminescence, uHTS. hit rate 0.53% among 330,000. inhibition, % at 4 µM. Jurkat, PMA/ionomycin-induced NF-kB luciferase reporter; in the data active = inhibition above about 50%
# aSyn UTR inh: MLPCN primary screen, SNCA 5' untranslated region; hit rate 0.82% among 300,000; inhibition, % (tested at 7.5 µM); AID 1813, 2009; alpha-synuclein 5'UTR reporter, inhibitor activity; in the data active = inhibition above about 60%;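 note: H4 neuroglioblastoma cells stably carrying SNCA 5'UTR luciferase fusion; 0% = DMSO wells and 100% = positive control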
# Gli-Sufu antag: Gli-Sufu pathway antagonists, primary screen, luciferase luminescence, Sufu-KO-LIGHT cells, uHTS; Sufu-KO-LIGHT fibroblasts, Gli luciferase reporter luminescence; inhibition, % at 5 µM; hit rate 0.74% among 340,000; AID 588413, 2011;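 active = inhibition above about 55%, limit read from the data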;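 note: 0% = DMSO-treated cells and 100% = wells with medium but no cells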
# Mdm2-MdmX conf: Mdm2-MdmX complex disruptors, retested hits, confirmation, luminescence, single concentration; shares compounds with Mdm2 MdmX PPI; Mdm2-MdmX binding, luminescent assay; inhibition, % at 8 µM; hit rate 55% among 10,000; AID 489028, 2010; in the data active = inhibition above about 40%
# FLuc counter: full-length luciferase signal inhibition, confirmation, counter-screen for Mdm2/MdmX interaction inhibitor project, cell-based, single concentration, SaOS-2; SaOS-2 full-length luciferase counterscreen, luminescence; hit rate 77% among 6,200; inhibition, % at 8 µM; shares compounds with Mdm2 MdmX PPI;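 active = mean inhibition at 8 µM reaching about 37%, which flags the compound as non-specific, limit read from the data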;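 note: p53-null SaOS-2 cells with luciferase driven by a doxycycline-inducible promoter; compound on cells about two nights before reading with doxycycline added after day one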
# * hit, by the source's call; x = no result given. Shown are actives, neighbours in structure and some others; about 4.1% of the full set was active somewhere.
SMILES,Mdm2 MdmX PPI,697 NFkB inh,KLF5 inh,Jurkat NFkB inh,aSyn UTR inh,Gli-Sufu antag,Mdm2-MdmX conf,others
Cc1cc(C)n(CC(=O)NNC(=O)c2ccc(S(C)(=O)=O)cc2)n1,18.6,16.5,x,-2.3,x,-1.0,x,
Cc1ccc(O)c(CNCCNCc2cc(C)ccc2O)c1,73.3*,-6.2,x,29.2,28.2,19.0,52.0*,FLuc counter=32.6
CN(C)c1ccc(/C=C(/NC(=O)c2ccccc2)C(=O)N2CCCC2)cc1,-1.4,3.3,-13.6,1.7,-29.3,-17.4,x,
Cc1cccc(N2CCN(C(=O)c3cc4c(=O)n(C)c5ccccc5c4n3C)CC2C)c1 (centres undefined),52.3*,-16.9,-7.9,-14.2,-8.6,8.5,17.1,
O=S(=O)(c1ccc(-c2nc3ccccc3s2)cc1)N1CCCC1,-44.1,-98.6,-4.7,-94.4,-117.9,-55.5,x,
COc1ccc2c(c1)C=C(CN1CCN(C3CCCC3)C(CCO)C1)CO2 (centres undefined),10.3,-19.2,-16.5,-19.0,0.6,9.4,x,
C=CC(=O)Nc1ccc(N(C)c2ccnc(Nc3ccc(N4CCN(C)CC4)cc3)n2)cc1,92.5*,-8.5,x,4.4,x,25.4,62.6*,FLuc counter=16.0
CCCn1c(NC(=O)c2ccc(Cl)c(S(=O)(=O)N3CCCC3)c2)nc2ccccc21,80.7*,-8.2,-17.7,6.3,40.3,-1.6,69.1*,FLuc counter=43.1*
Cc1ccc(-n2nc3c([n+]2[O-])CCc2c-3no[n+]2[O-])cc1,52.9*,-20.2,-27.3,42.0,-140.5,1.5,11.2,
COc1ccc(NC(=O)c2ccc(-c3ccc(-c4noc(C)n4)cc3C)cc2)cc1N1CCN(C)CC1,98.8*,-19.0,x,-18.4,x,7.7,23.4,
Cc1onc(-c2ccccc2)c1C(=O)Nc1ccc(S(=O)(=O)NC(C)(C)C)cc1,14.7,-2.6,-3.7,-1.7,12.2,x,x,
O=C(Nc1ccc2c(c1)CCCN2C(=O)c1cccs1)c1ccccc1,20.2,-54.2,-52.8,-45.9,-24.0,-30.0,x,
C=CCN(Cc1ccc(OC)c(OC)c1)C(=O)c1cc2cc(F)ccc2[nH]1,20.1,-33.1,8.0,-38.5,11.5,-2.6,x,
COc1ccc(CC(=O)Nc2ccc(-c3noc(-c4cc(OC)c(OC)c(OC)c4)n3)cc2)cc1,50.0*,0.6,2.5,3.7,x,5.3,51.5*,FLuc counter=79.3*
CCCN(C(=O)c1cn(C)c(=O)c2ccccc12)c1ccccc1C,22.3,9.5,-32.8,0.7,8.7,10.8,x,
COc1cccc(-n2c(SCC(=O)N3CCc4ccccc43)nnc2-c2c[nH]c3ccccc23)c1,74.9*,2.0,-6.3,-5.2,25.4,5.1,48.9*,FLuc counter=82.7*
CCOC(=O)N1C(=O)[C@@](c2ccc(Cl)cc2)(C(C)C)N1C(=O)OCC,88.3*,1.4,3.1,-3.3,-0.1,2.1,62.2*,FLuc counter=33.2
CC(=O)NC(=S)Nc1ccccc1C(=O)NC1CCCCC1,-12.4,6.4,-5.6,7.3,-0.4,-8.1,x,
COc1ccc(CCNC(=O)c2cc3c(=O)n4ccccc4nc3n(C3CCCCC3)c2=N)cc1,60.9*,-68.5,-26.4,13.9,-33.1,17.7,38.5,FLuc counter=69.4*
CCOc1ccc(CN2CCC(C(=O)Nc3cccc(-c4ccn[nH]4)c3)CC2)cc1Cl,60.5*,-3.9,-36.8,17.3,-51.1,4.2,-0.5,
Cc1nc(NC(=O)c2ccccc2O)sc1C,-41.2,-2.1,-136.7,-26.3,-127.6,-36.7,x,
O=C(NCC1CCCO1)c1c(O)c2ccccc2[nH]c1=O (centres undefined),-5.0,-57.6,-12.0,-6.7,-140.0,-21.8,x,
CCCCNC(=O)Nc1ncn[nH]1,7.5,-1.8,-16.9,3.1,-12.7,-4.5,x,
O=C(CCl)N1c2ccccc2SCC1c1ccccc1 (centres undefined),98.6*,-3.1,-10.8,13.9,-64.2,-17.2,53.6*,FLuc counter=19.3
O=C(CSc1nc(O)cc(=O)n1-c1ccc(Cl)c(Cl)c1)Nc1ccc(Cl)cc1Cl,-11.9,9.9,-19.4,-0.7,-22.4,-9.4,x,
SMILES,Mdm2 MdmX PPI,697 NFkB inh,KLF5 inh,Jurkat NFkB inh,aSyn UTR inh,Gli-Sufu antag,Mdm2-MdmX conf,others
O=C(Nc1ccc(OC(F)(F)F)cc1)Nc1cccc([N+](=O)[O-])c1,94.7*,-93.9,-14.4,35.1,30.0,40.0,90.5*,FLuc counter=35.8
O=C(Cc1ccc(Cl)cc1)N1CCN(c2ccc(F)cc2)CC1,-31.9,-21.7,-13.8,-34.2,-1.6,-10.4,x,
CCCn1c(=O)c(C(=O)NCC2CCCO2)c(O)c2ccccc21 (centres undefined),67.5*,-6.6,-11.1,-3.2,-3.0,-1.3,11.3,
Cc1c(C(=O)Nc2ccc(Cl)cc2)c2ccccn2c1C(=O)c1ccc([N+](=O)[O-])cc1,15.5,-10.9,-20.9,-2.8,3.2,5.4,x,
Cc1cc(N2C(=O)CCC2=O)ccc1NC(=O)c1cccs1,-17.3,-5.7,-36.2,-5.1,-13.4,-2.2,x,
COc1cc2c(cc1OC)C(C)N(C(=O)c1cc3c(C)cc(C)cc3[nH]1)CC2 (centres undefined),67.2*,-5.9,4.3,38.8,42.4,0.9,72.8*,FLuc counter=48.4*
CCCc1nn(C)c(C(N)=O)c1[N+](=O)[O-],26.6,11.5,-9.8,7.9,5.2,-6.8,x,
O=S(=O)(c1ccc(Cl)cc1)N1CCCc2ccccc21,9.7,12.5,-19.6,2.7,6.3,5.2,x,
FC(F)(F)c1cnc(NNC(=S)Nc2ccc(Cl)cc2)c(Cl)c1,90.3*,-12.5,-10.8,12.5,5.1,23.6,66.5*,FLuc counter=23.3
CC(=O)Nc1ccc(C(=O)OCC(=O)/C(C#N)=C(\C)N)cc1,1.0,-66.1,-20.0,-9.2,-10.2,-6.4,x,
Cn1c(=O)c2c(SCc3ccccc3)nc(-c3ccco3)nc2n(C)c1=O,x,x,-7.3,x,x,x,x,
N#Cc1ccc(-c2cccnc2)nc1SCC(=O)Nc1sc2c(c1C#N)CCC2,9.9,-10.5,-14.1,5.7,-87.8,12.7,x,
COc1ccc(/C=C2\Oc3cc(OCC(=O)N4CCC[C@H]4CO)ccc3C2=O)c(OC)c1,16.4,2.9,-32.6,-0.8,8.1,4.2,x,
CC1Cc2cc(S(=O)(=O)N3CCN(c4ccc(Cl)cc4)CC3)ccc2N1C(=O)C1CC1 (centres undefined),15.8,-17.3,-7.5,29.1,34.3,-10.8,x,
CC(=O)Nc1ccc(OS(=O)(=O)c2ccc([N+](=O)[O-])cc2)cc1,13.4,9.2,-16.1,11.1,-115.0,-0.1,x,
CN(C)CCCNc1cc(C(C)(C)C)nc2c(-c3ccc(Cl)cc3)cnn12,97.7*,2.4,-24.2,49.5,108.0*,-13.3,71.7*,FLuc counter=50.5*
